Source: PubChem BioAssay
aSyn 5UTR act: Activators via SNCA 5'UTR binding, MLPCN; actives 7.1% (n = 300,000); AID 1814, 2009; activity score, % (tested at 7.5 µM), hits read low; alpha-synuclein 5'UTR reporter, activators screen; in the data active means activity score below about -60%
* hit, by the source's call. These entries were drawn from the full list.

SMILES	aSyn 5UTR act
CCCNC(=S)Nc1ccc(Nc2ccccc2)cc1	-87*
Cc1ccc(OCc2nnc(N)s2)cc1C	-62*
CC(=O)c1ccc(OCc2cc(C(=O)NC(C)c3cnn(C)c3)no2)cc1 (stereo not drawn)	-87*
Clc1ncccc1-c1nc2ccccc2s1	-149*
COc1ccc(N/C=C\C(=O)c2ccc(Br)cc2)cc1OC	-108*
O=C(c1ccc(-c2cccc(Cl)c2Cl)o1)N1CCOCC1	-133*
NC(=O)c1cnn(-c2ccc3ccccc3c2)c1N	-125*
O=C1C2C3CCC(C3)C2C(=O)N1c1ccc(OS(=O)(=O)c2ccccc2)cc1 (stereo not drawn)	-178*
CCOC(=O)C1(C)C=C(Nc2cccc(OC)c2)C(=O)N1c1ccccc1 (stereo not drawn)	-79*
CCOCCCNC(=O)/C(C#N)=C/c1cc(Br)c(O)c(Br)c1	-69*
O=C(NC(=S)Nc1ccc2c(c1)OCO2)c1ccc(Cl)cc1	-143*
CCC(CC)NC(=O)/C=C/c1ccccc1Cl	-100*
CNc1c(N)c(=O)oc2ccccc12	-74*
Cc1c(Cl)cnc(NC(=O)COC(=O)c2ccc3ncsc3c2)c1Cl	67
CC(=O)c1cc(NC(=O)c2ccc(C)cc2)c(=O)oc1/C=C/N(C)C	-78*
O=C(CSc1ncnc2c(-c3ccc(Cl)cc3)nsc12)c1ccccc1	-98*
CC(C)=CC(=O)Nc1ccc(Cl)cc1	-90*
CCCC(=O)Nc1nc(C)c(-c2csc(Nc3cc(OC)ccc3OC)n2)s1	61
O=C(O)CSc1nc2sc3c(c2c(=O)n1Cc1ccccc1)CCCCC3	-230*
COc1cccc(NC(=O)Nc2ccccc2SC)c1	-72*
COc1ccc2nc(N3C(=O)C(O)=C(C(=O)c4ccco4)C3c3ccccc3OC)sc2c1 (stereo not drawn)	-114*
O=C(/C=C/c1cccs1)NC(=S)NNC(=O)c1ccccc1O	103
O=C(CSc1nc2ccccc2o1)Nc1nc(-c2ccccc2)cs1	-111*
N#CC1=C(N)Oc2c(ccc3ccccc23)C1c1cccs1 (stereo not drawn)	110
COc1cc(NC(=O)c2cc3nc(C)cc(C)n3n2)c(OC)cc1Cl	-214*
SMILES	aSyn 5UTR act
O=C(CSc1nc2ccccc2[nH]1)c1ccc(Cl)s1	-113*
CN1CCN(c2ccc(NC(=O)c3cccc(OCc4ccccc4)c3)cc2)CC1	-85*
CCN(CC)c1ccc(C=N/C(C#N)=C(\N)C#N)cc1	-138*
O=C(Nc1ccccc1)c1cc2ccccc2c(=O)s1	-209*
Cc1ccc(C2(C)NC(=O)N(CC(=O)Nc3ccc(-c4nc5ccc(C)cc5s4)cc3)C2=O)cc1 (stereo not drawn)	-160*
COc1ccc(NC(=O)c2ccc([N+](=O)[O-])o2)cc1	-320*
Fc1ccccc1-c1nc(-c2ccccc2)no1	-97*
N#Cc1c(N2CCSCC2)nsc1-c1ccccc1Cl	-63*
Nc1ccc(/C=C/C(=O)c2cccs2)cc1	-135*
CCCCc1c(C)c(C#N)c2nc3ccccc3n2c1Cl	109
Cc1ccc(-c2nn(-c3ccccc3)cc2/C=N/NS(=O)(=O)c2ccccc2)cc1	-76*
NC(=O)c1ccccc1Nc1nc2nc3ccccc3c(=O)n2cc1Br	-83*
O=C(/C=C/Nc1ccc(F)cc1)c1cccs1	-115*
CC1CCc2sc(C(=O)NC(C)C3CCCO3)cc2C1 (stereo not drawn)	-96*
Cc1ccc2nc(-c3ccc(NC(=O)C(C)N4C(=O)c5ccccc5C4=O)cc3)sc2c1 (stereo not drawn)	-102*
O=C(NCC1CCCO1)c1ccc2c3n(nc2c1)-c1ccccc1CO3 (stereo not drawn)	-103*
CCc1nnc(NC(=O)c2ccc(N(C)S(=O)(=O)c3ccccc3)cc2)s1	-129*
CCOc1cc(/C=N/O)ccc1OCc1ccc(C)cc1	-68*
COc1cc(C(=O)N2CCN(c3cccc(C)c3C)CC2)cc(OC)c1OC	58
COc1ccc(C2=NN3C(C2)c2ccccc2OC3c2cccs2)cc1 (stereo not drawn)	-190*
O=C(Nc1ccc(N2CCCC2)c(Cl)c1)c1cccs1	-114*
CC(C)(C)c1ccc(-c2cc(N)n[nH]2)cc1	91
CCOC(=O)c1[nH]cnc1N=Nc1c(O)ccc2ccccc12	91
N#C/C(=C/c1ccc(N2CCOCC2)o1)c1ccc(Cl)cc1	-286*
Cc1nc2cc(-c3cccs3)[nH]n2c(=O)c1C	-108*
SMILES	aSyn 5UTR act
CC(=O)N/N=C\c1ccccc1OC/C=C/c1ccccc1	-128*
O=[N+]([O-])c1ccccc1/C=N/N1CCN(c2ccccn2)CC1	-79*
CC(C)CC[n+]1ccccc1/C=C/c1ccc(N(C)C)cc1	79
CC1CCN(CCNC(=O)c2ccc3c(=O)n(Cc4ccc(Cl)cc4)c(=S)[nH]c3c2)CC1	98
Cc1ccc(-c2nc3ccccc3o2)cc1NC(=S)NC(=O)c1cccs1	-75*
CCOc1ccc(NC(=O)COc2ccccc2)c([N+](=O)[O-])c1	-218*
Cc1ccc(NC(=O)Cc2ccc(F)cc2)cc1	-81*
O=C(CCc1nnc(C2CCCCC2)o1)N1CCN(c2ccccc2F)CC1	-112*
CC(=O)c1cccc(N=Nc2c(C)[nH]c3ccccc23)c1	-150*
Cc1ccc2nc(-c3ccc(N4C(=O)CC(N5CCN(CCO)CC5)C4=O)cc3)sc2c1 (stereo not drawn)	-87*
